Values joined by “and” are separate entries in the source; they are usually repeats but may differ in a detail not shown here. Equal values may be shown once. This is part of a sample that, as a whole, favours compounds with a hit. Of some 83,000 tested, about 20% had one in any assay.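 Plates (96-well) were seeded with cells, treated with compound at one concentration, and incubated for 48 hours before percent growth was determined.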 Active and inactive are the calls of the source. The calls were made as follows: active = growth percent below 10; inactive = the rest.

The test system of this test is HL-60(TB) leukemia. Put plainly: NCI-60 one-dose screen, 48 h (100 = growth as untreated, 0 = no growth, -100 = all killed). The note with it: 10 µM unless noted.
With `COC1=CC(c2ccc[nH]2)=N/C1=C\c1[nH]c(C)c(C(=O)CCCCC(=O)NCc2ccccc2)c1C`, the growth is 69% (inactive).

As to `CC1=CC[C@@H]2C(C)(C)C(=O)CC[C@@]2(C)[C@@H]1COc1ccc2ccc(=O)oc2c1`, the growth was 85.9% (inactive).

`CCN(CC)c1cc(C)c2cc(NC(=O)c3cccc(OC)c3)ccc2n1`: the growth is 84.7% (inactive).

`CN1CCN(Cn2nc(-c3cc(Cl)cc(Cl)c3Cl)n(/N=C/c3ccc(Cl)cc3)c2=S)CC1`: the growth was -38.6% (active).

Take `O=C(Nc1ncc(Cc2ccc(Cl)c(C(F)(F)F)c2)s1)c1ccc2nnsc2c1`: the growth was 42.5% (inactive).

As for `CCN1CCN(Cc2ccc(NC(=O)c3cccc(C#Cc4cccc5[nH]nc(N)c45)c3)cc2C(F)(F)F)CC1`, the growth was -54.1% (active).

Regarding `OCC(O)c1nc2ccc3[nH]ncc3c2c2c1CCCC2` (centres undefined), the growth was -16.9% (active).

In the case of `CCCCCCc1cc2cc(-c3csc(/C=C/c4ccccc4)n3)c(=O)oc2cc1O`, the growth is -46.8% (active).

Consider `COc1ccc(C(=O)Nc2ncc(Cc3ccc(F)cc3)s2)cc1`, for which the growth was -2.26% (active).

`CCC(/C=C\C(C)=O)CC`: the growth is 104% (inactive).

Turning to `O=C1CC(N2C(=O)/C(=C/C(Cl)=C\c3ccc([N+](=O)[O-])cc3)SC2=S)C(=O)N1c1ccc(Cl)cc1` (centres undefined), the growth was 21.3% (inactive).

Take `CCCCC(=O)Nc1ncc(Cc2ccc(Cl)cc2)s1`: the growth was 66.1% (inactive).

As to `O=C(CN1CCCCC1)Sc1nnc2sc3ccccc3n12`, the growth was 98.6% (inactive).

With `Nc1nc2c(s1)CCc1cn(S(=O)(=O)c3ccccc3)cc1-2`, the growth was 70.6% (inactive) and 76.2% (inactive).

Turning to `C=C[C@]1(C)C=C2C(=O)[C@@]3(O)OC(=O)[C@@]4(CCCC(C)(C)[C@H]34)[C@@]2(O)CC1`, the growth is -25% (active).

`CS(=O)(=O)Nc1cc(-c2ccc3ncnc(Nc4ccc5c(cnn5Cc5ccccn5)c4)c3c2)cnc1Cl`: the growth is 56.5% (inactive).

For the compound `O=C(Cn1cc(CN2C(=O)c3ccccc3S2(=O)=O)nn1)Nc1nc2ccccc2s1`, the growth is 113% (inactive).

With `O=C(/C=C/c1ccccc1)c1cccc(OCCCOc2cccc(C(=O)/C=C/c3ccccc3)c2)c1`, the growth is 82.3% (inactive).

As for `COc1ccc(-c2noc(N)c2-c2cc(OC)c3c(c2)OCO3)cc1`, the growth was -29.4% (active).

For the compound `CCN(CC)CCC(CNc1ccnc2cc(Cl)ccc12)c1ccc(OC)cc1` (centres undefined), the growth was 63.7% (inactive) and 61.7% (inactive).

On to `Clc1ccc(/C=N\N2CCCCCC2)cc1`, for which the growth was 99.3% (inactive) and 77.3% (inactive).

For the compound `N#Cc1c(N)nc(N)nc1Nc1ccc(Br)cc1`, the growth is 93.3% (inactive).

On to `O=C1/C=C/[C@@H](O)[C@@H]2C[C@@H](O)C[C@H]2/C=C/CCCCO1`, for which the growth is -22.8% (active).

For `O=C1c2ccccc2C(=O)c2c1oc1c2c(=O)[nH]c2ccccc21`, the growth was 2.26% (active).

Take `COc1cccc(CCC2CCCN(c3cc(C)nc(N)n3)C2)c1` (centres undefined): the growth is 1.26% (active).

As for `O=C1N[C@@H]2NC(=[N+]3CCOCC3)N[C@@H]2N1`, the growth is 98% (inactive).

In the case of `CC#Cc1nc2ccccc2c(=O)[nH]1`, the growth was 11.4% (inactive).

For the compound `O=C(O)Cc1ccccn1`, the growth is 106% (inactive).

`CCOc1ccc(NC(=O)CSc2oc(-c3ccccc3)nc2S(=O)(=O)c2ccc(F)cc2)cc1`: the growth is 65.2% (inactive).

For the compound `CCOC(=O)NCCc1nc2c([nH]1)c(=O)n(C)c(=O)n2C`, the growth is 124% (inactive).

In the case of `CC(=O)/C(=C\c1c(-c2ccccc2)[nH]c2ccccc12)S(C)(=O)=O`, the growth was -55.2% (active).

`C[C@H]1[C@H]2[C@H]3CC[C@@H]4[C@@]5(C)C/C(=C/c6cccnc6)C(=O)C(C)(C)[C@@H]5CC[C@@]4(C)[C@]3(C)CC[C@]23CO[C@]1(C)[C@@H](C(=O)/C=C\c1cccnc1)C3`: the growth is 14.5% (inactive).

As for `CCOC(=O)c1cc(C(=O)c2cc(OC)c(OC)c(OC)c2)n2ncccc12`, the growth was -32.5% (active).

For the compound `Cn1c2c(cc(S(=O)(=O)c3ccccc3)c1=O)CCc1c-2cnn1-c1ccccc1Cl`, the growth was 95.3% (inactive).

As for `Nc1ncncc1-c1ccc(F)cc1`, the growth was 103% (inactive).

As for `CN(C)CCCOc1cccc(NC2=C(Cl)C(=O)C(Nc3cccc(OCCCN(C)C)c3)=C(Cl)C2=O)c1`, the growth is -53.2% (active).

With `Cc1cccc(Cl)c1NC(=O)c1ccc2nc(NC(=O)NC3CC(C)(C)NC(C)(C)C3)sc2c1`, the growth is 110% (inactive).

With `CCCCCC(=O)OCCC1CCCCC1`, the growth is 109% (inactive).

Take `Cc1ccc(NC(=O)N[C@@H](Cc2cc(F)cc(F)c2)C(=O)N[C@@H]2C(=O)N3CCC[C@H]3C(=O)N3CCOC[C@H]3C(=O)N[C@@H](C)C(=O)N3C[C@H](C)C[C@H]3C(=O)O[C@H]2C)cc1`: the growth was 14.5% (inactive).
